A short description of assay [1]: P-glycoprotein substrates identified in KB-3-1 adenocarcinoma cell line, qHTS therapeutic library screen (AID 1346986). Further: nearly all actives have a fitted effect of over 60% in size.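 Further: potency is for cytotoxicity meaning loss of cell viability.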 The method in brief:
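KB-3-1 parental cells and P-gp-overexpressing KB-8-5-11 (colchicine omitted during assay) plated at 500 cells/well, dosed in dose-response, incubated 72 h at 37 degree C. CellTiter-Glo luminescence read; KB-8-5-11 also tested with tariquidar.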
(Quantitative high-throughput screening tests each substance at several concentrations.)

Assay [2] in a line: P-glycoprotein substrates identified in KB-8-5-11 adenocarcinoma cell line, qHTS therapeutic library screen (AID 1346987). Further: nearly all actives have a fitted effect of over 65% in size. On activity change, negative = cytotoxicity: series mostly up to about 44 µM. A digest of the protocol:
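KB-8-5-11: colchicine-selected sub-line of KB-3-1 over-expressing P-gp; assay medium lacked colchicine. 72 h drug exposure at 37 degree C, CellTiter-Glo.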

Molecules are shown by their SMILES. Records with an inconclusive call do not appear. Entries that show only a call come without a potency. Values without a mark were called inactive. Active and inactive are the calls of the source. The call rests on the fitted dose curve; in most records, active means well fitted curve in the direction sought with a large enough effect; inconclusive means small, poorly fitted or top-dose-only effect, or another doubt; inactive means no such curve, though single readings can be large; an effect the other way counts as inactive or inconclusive.
Potency means the concentration at half of the fitted maximal effect.

As for `C[C@@H]1O[C@@H](OC[C@H]2O[C@@H](OCCc3ccccc3)[C@H](O)[C@@H](O)[C@@H]2O)[C@H](O)[C@H](O)[C@H]1O`, the Potency entry in assay [1] and in assay [2] was “inactive” in each case.
For `C[C@@H]1CC[C@]2(C(=O)O)CC[C@]3(C)C(=CCC4[C@]5(C)C(CC[C@]43C)C(C)(C)[C@@H](O)[C@H](O)[C@@H]5O)C2[C@]1(C)O` (stereo not given in full), the Potency entry in assay [1] and in assay [2] was “inactive” in each case.
On to `N#CC1C(=O)Nc2scc(-c3ccc(-c4ccccc4O)cc3)c2C1=O` (stereo not given), for which the Potency entry in assay [1] and in assay [2] was “inactive” each time.
In the case of `CC(=O)O[C@H](C[C@@H](C)[C@H]1C(=O)[C@H](O)[C@@]2(C)[C@@H]3CCC4C(C)(C)[C@@H](O[C@@H]5OC[C@H](O)[C@H](O)[C@H]5O)CC[C@@]45C[C@@]35CC[C@]12C)[C@@H]1OC1(C)C` (stereo not given in full), the Potency result in assay [1] and in assay [2] was “inactive” in each case.
Regarding `C=C1CC2(C(=O)O)CC1CCC2C1(C)CCCC2(C)C(=O)OC(O)C21` (stereo not given), the Potency result in assay [1] and in assay [2] was “inactive” throughout.
Turning to `Cc1cc(O)c(C(C)C)cc1O[C@@H]1O[C@H](CO)[C@@H](O)[C@H](O)[C@H]1O`, the Potency result in assay [1] and in assay [2] was “inactive” throughout.
As to `COCC(=O)N1CCc2cc(-c3csc(NC(=O)c4cc(OC)cc(OC)c4)n3)ccc21`, the Potency entry in assay [1] and in assay [2] was “inactive” each time.
For `COc1ccc2c(c1)OC[C@]1(O)c3cc4c(cc3O[C@H]21)OCO4`, the Potency result in assay [1] and in assay [2] was “inactive” each time.
`CC(=O)OC[C@@]12[C@H](O)C[C@@H](C)[C@]3(C[C@@H](c4ccoc4)OC3=O)[C@H]1C[C@H](O)C[C@]21CO1`: the Potency entry in assay [1] and in assay [2] was “inactive” throughout.
As for `Cc1cc(N2CCCCC2)nc2ccccc12`, the Potency result in assay [1] and in assay [2] was “inactive” in each case.
In the case of `Cc1c(N2C(=O)c3ccc(C(=O)O)cc3C2=O)c(=O)n(-c2ccccc2)n1C`, the Potency result in assay [1] and in assay [2] was “inactive” in each case.
`COc1cc(C(C)=O)ccc1O[C@@H]1O[C@H](CO[C@@H]2O[C@@H](C)[C@H](O)[C@@H](O)[C@H]2O)[C@@H](O)[C@H](O)[C@H]1O`: the Potency entry in assay [1] and in assay [2] was “inactive” each time.
`C/C(=C\CO)CC/C=C(\C)C(=O)O[C@H]1[C@H](OC2OC=C(C(=O)O)C3CCC(C)(O)C23)O[C@H](CO)[C@@H](O)[C@@H]1O` (stereo not given in full): the Potency entry in assay [1] and in assay [2] was “inactive” each time.
`COc1cccc(-n2nc(C(=O)O)cc2-c2ccc(C3CCCCC3)c(Cl)c2)c1`: the Potency entry in assay [1] and in assay [2] was “inactive” throughout.
On to `C=C1CC2[C@]3(C)C(=C(O)C(=O)[C@@]2(C)[C@]2(C(=O)OC)C(=O)C(C)OC(=O)[C@@]12C)C(C)(C)C(=O)CC3O` (stereo not given in full), for which the Potency entry in assay [1] and in assay [2] was “inactive” throughout.
Consider `CC1CC(O)CC(C)(C)C1(O)CCO` (stereo not given), for which the Potency entry in assay [1] and in assay [2] was “inactive” in each case.
As to `COc1ccc(C)c2sc(NC(=O)c3ccncc3)nc12`, the Potency result in assay [1] and in assay [2] was “inactive” each time.
For the molecule `C=CC(C)(O)CC/C=C(\C)C(=O)OCC1OC(OC2CCC3(C)C(CCC4(C)C3CC=C3C5CC(C)(C)C(O)CC5(C(=O)O)CCC34C)C2(C)C)C(O)C(OC2OC(CO)C(O)C(OC3OC(CO)C(O)C(OC4OC(COC5OC(CO)C(O)C(O)C5O)C(O)C(O)C4O)C3O)C2O)C1O` (stereo not given), the outcome in assay [1] is “inactive [at 9.29 µM]”. The activity change, negative = cytotoxicity in assay [2] was 5.27% [at 9.29 µM].
Turning to `CN1C(=O)c2ccccc2-n2c(nc3ccccc3c2=O)[C@@]12O[C@H]2c1ccccc1`, the Potency entry in assay [1] and in assay [2] was “inactive” throughout.
Regarding `CCOC(=O)[C@H]1O[C@@H]1C(=O)N[C@@H](CC(C)C)C(=O)NCCC(C)C`, the Potency entry in assay [1] and in assay [2] was “inactive” throughout.
On to `C=C/C=C/[C@@H]1OC[C@H](/C=C/C=C/C)[C@H]1O`, for which the Potency result in assay [1] and in assay [2] was “inactive” in each case.
For `COc1c2c(c(C)c3c1C(=O)OC3)O[C@@]1(C)C[C@@H](O)[C@]34O[C@](OC)(CC[C@]3(C)[C@H]1C2)OC4(C)C`, the Potency entry in assay [1] and in assay [2] was “inactive” in each case.
`NC(=O)c1cccc(-c2cc(O)cc(OC(=O)NC3CCCCC3)c2)c1`: the Potency result in assay [1] and in assay [2] was “inactive” throughout.
For `OC[C@H]1O[C@@H](OC(CCCCc2ccc(O)cc2)CCc2ccc(O)cc2)[C@H](O[C@@H]2OC[C@](O)(CO)[C@H]2O)[C@@H](O)[C@@H]1O` (stereo not given in full), the Potency result in assay [1] and in assay [2] was “inactive” each time.
Take `CC1=C(CC(=O)O)c2cc(F)ccc2C1=Cc1ccc(S(C)(=O)=O)cc1`: the Potency entry in assay [1] and in assay [2] was “inactive” each time.
`CC(NC(=O)CC(=O)O)c1nc2ccccc2c(=O)[nH]1` (stereo not given): the Potency result in assay [1] and in assay [2] was “inactive” in each case.
Turning to `CC(C)[C@@H](C)/C=C/[C@@H](C)[C@H]1CC[C@H]2C3=CC=C4C[C@@H](O)CC[C@]4(C)[C@H]3CC[C@]12C`, the Potency entry in assay [1] and in assay [2] was “inactive” in each case.
`CC(=O)NC(CCC(=O)O)C(=O)NCCc1ccc(O)cc1` (stereo not given): the Potency result in assay [1] and in assay [2] was “inactive” each time.
With `Nc1ccn([C@@H]2C(F)=C(CO)[C@@H](O)[C@H]2O)c(=O)n1`, the values for the Potency in assay [1] and in assay [2] were 3.66 µM (active) and 10.3 µM (active), respectively.
In the case of `C=CC(C)(O)CC/C=C(/C)C(=O)OC1C(OC2OCC(OC3OC(CO)C(O)C(O)C3O)C(OC3OCC(O)C(OC4OC(C)C(O)C(O)C4O)C3O)C2O)COC(OC(=O)C23CCC(C)(C)CC2C2=CCC4C5(C)CCC(OC6OC(CO)C(OC7OC(CO)C(O)C(OC8OCC(O)C(O)C8O)C7O)C(O)C6O)C(C)(C)C5CCC4(C)C2(C)CC3O)C1O` (stereo not given), the activity change, negative = cytotoxicity in assay [2] is -0.997% [at 5.11 µM].
Consider `O=C(/C=C/c1ccc(O)c(O)c1)OCc1ccccc1O[C@@H]1O[C@H](CO)[C@@H](O)[C@H](O)[C@H]1O`, for which, in assay [2], the Potency entry was “inactive”.
Same read-out and setting: the result for `COc1cc(C2OCC3C(c4ccc(OC5OC(CO)C(O)C(O)C5O)c(OC)c4)OCC23)ccc1O` (stereo not given) reads “inactive”; that for `C/C=C1\[C@H](O[C@@H]2O[C@H](CO)[C@@H](O)[C@H](O)[C@H]2O)OC=C(C(=O)OC)[C@H]1CC(=O)OC`, “inactive”.
For `CC1OC(OC2C(C)OC(OC3C(OC(=O)/C=C/c4ccc(O)cc4)C(CO)OC(OC4(COC(=O)/C=C/c5ccc(O)cc5)OC(CO)C(O)C4O)C3OC3OCC(O)(CO)C3O)C(O)C2O)C(O)C(O)C1O` (stereo not given), the activity change, negative = cytotoxicity in assay [2] was 9.5% [at 9.29 µM].
Turning to `COc1cc(/C=C/c2cc(O)cc(O[C@@H]3O[C@H](CO)[C@@H](O)[C@H](O)[C@H]3O)c2)ccc1O`, in assay [2], the Potency entry is “inactive”.
On the same count and under the same terms, the result for `CC1[C@@H](O)[C@@H](O)C2[C@]3(C)C(C[C@H]4OC(=O)[C@H](O)[C@]1(O)[C@@]24C)C(C)(O)C[C@H](O)[C@H]3O` (stereo not given in full) reads “inactive”.
The same measure, in the same setting: the result for `CC1=CC2(O)/C=C/C(C)(O)CC(O)/C=C/C(=O)OC23C(=O)NC(CC(C)C)C3C1C` (stereo not given) reads “inactive”; that for `C/C=C(\C)C(=O)O[C@H]1[C@@H](O[C@]2(COC(=O)CC(C)C)O[C@H](COC(=O)C(C)C)[C@@H](OC(C)=O)[C@@H]2O)O[C@H](COC(C)=O)[C@@H](O)[C@@H]1O`, “inactive”; that for `C/C=C/C1=CC2=CC(=O)C(C)(O)C(OC(=O)c3c(C)cc(O)cc3O)C2CO1` (stereo not given), “inactive”.
On the same count and under the same terms, the result for `COc1cc(CC(COC2OC(CO)C(O)C(O)C2O)c2cc(/C=C/CO)cc(OC)c2O)ccc1O` (stereo not given) reads “inactive”.
Regarding `C=C(C(=O)O)[C@@H]1CC=C2CCC[C@H](C)[C@@]2(C)C1`, the Potency result in assay [2] was “inactive”.
For `Cc1c(CN(C)C(=O)/C=C/c2cnc3c(c2)CCC(=O)N3)oc2ccccc12`, the Potency entry in assay [2] is “inactive”.
On the same count and under the same terms, for `CC(C)=CC/C=C(/C)[C@H]1CC[C@]2(C)[C@@H]1[C@H](O)CC1[C@@]3(C)CC[C@H](O)C(C)(C)[C@@H]3[C@@H](O[C@@H]3O[C@H](CO)[C@@H](O)[C@H](O)[C@H]3O[C@@H]3O[C@@H](C)[C@H](O)[C@@H](O)[C@H]3O)C[C@]12C` (stereo not given in full) the value was “inactive”; for `COC(=O)[C@@]1(O)C=CC[C@@H]2[C@@]3(C)C[C@@H](c4ccoc4)OC(=O)[C@H]3CC[C@]21C`, “inactive”.
For the molecule `C[C@@H]1O[C@@H](O[C@H]2[C@H](O[C@H]3CC[C@@]4(C)C(CC[C@]5(C)C4CC=C4C6CC(C)(C)CC[C@]6(C(=O)O[C@@H]6O[C@H](CO[C@@H]7O[C@H](CO)[C@@H](O[C@@H]8O[C@@H](C)[C@H](O)[C@@H](O)[C@H]8O)[C@H](O)[C@H]7O)[C@@H](O)[C@H](O)[C@H]6O)CC[C@]45C)[C@]3(C)CO)OC[C@H](O)[C@@H]2O)[C@H](O)[C@H](O)[C@H]1O` (stereo not given in full), the outcome in assay [2] was “inactive [at 9.29 µM]”.
For `COC(=O)C[C@@H]1C(C(=O)O)=CO[C@@H](O[C@@H]2O[C@H](CO)[C@@H](O)[C@H](O)[C@H]2O)/C1=C\COC(=O)/C=C\c1ccccc1`, the Potency entry in assay [2] was “inactive”.
On the same count and under the same terms, the result for `NS(=O)(=O)NCCNc1nonc1C(=Nc1ccc(F)c(Br)c1)NO` reads “inactive”.
On the same count and under the same terms, the result for `CC[C@H](C)/C=C(C)/C=C/C(=O)Cc1cc(O)c(C)c(O)c1C=O` reads “inactive”; that for `CC1CCCC2OC2C(=O)c2c(O)cc(O)cc2CC(=O)O1` (stereo not given), “inactive”; that for `CC1C(=O)CC2C3C(O)CC(C(=O)O)C12CC3(C)C` (stereo not given), “inactive”.
On the same count and under the same terms, the result for `CC1CCC2(NC1)OC1C(=O)C3C4CCC5CC(O[C@@H]6O[C@H](CO)[C@@H](O)[C@H](O)[C@H]6O[C@@H]6O[C@@H](C)[C@H](O)[C@@H](O)[C@H]6O)CCC5(C)C4CCC3(C)C1C2C` (stereo not given in full) reads “inactive”; that for `C[C@@H]1CC[C@]2(C)C(C[C@@H](O)[C@H](O)[C@]23CO3)[C@@]1(C)CCc1ccoc1` (stereo not given in full), “inactive”.
`CC1(CCC(=O)O)C(=O)C=CC23CC4CC(OC4(C)C2O)C13` (stereo not given): the Potency result in assay [2] was “inactive”.
On to `CC(C)(O)c1ccc2c(c1)C(O)CC1C(C)(C(=O)O)CCCC21C` (stereo not given), for which the Potency entry in assay [2] is “inactive”.
As to `O=C(c1ccccn1)c1cnn2c(-c3ccncc3)ccnc12`, the Potency result in assay [2] was “inactive”.
For `C=C1CCC2C(OC(=O)C2(O)COC(C)=O)C2C(=C)C(O)CC12` (stereo not given), the Potency result in assay [2] is “inactive”.
The same measure, in the same setting: for `C=CC1C(O[C@@H]2O[C@H](CO)[C@@H](O)[C@H](O)[C@H]2O)OC=C(C(=O)OC)C1CC(=O)O` (stereo not given in full) the value was “inactive”; for `COc1ccc(C2=CC(=O)OC2Cc2ccc(O)cc2)c(O)c1` (stereo not given), “inactive”; for `COC1CCCC/C(C)=C/C2C=C(C)C(C)C3C(CC(C)C)NC(=O)C23C(=O)C1` (stereo not given), “inactive”.
The same measure, in the same setting: the result for `C=C1[C@@H]2[C@H]3OC(=O)C(=C)[C@@H]3CC[C@@](C)(O)[C@@H]2C[C@@H]1O[C@@H]1O[C@H](CO)[C@@H](O)[C@H](O)[C@H]1O` reads “inactive”; that for `CC1=C(C)C(=O)OC(C(C)(O)C2CCC3C4CC=C5CC(OC6OC(COC7OC(CO)C(O)C(O)C7O)C(O)C(O)C6O)CC(O)C5(C)C4CCC32C)C1` (stereo not given), “inactive”.

Values taken from PubChem BioAssay (NCATS).
